# Measurements reported in PubChem BioAssay.
# Where “and” joins values, the source holds several entries; their conditions need not be identical. Identical values can stand only once. Results filed as inconclusive are left out. Calls of active or inactive are those of the source. Unless noted, no rule for the calls is given here.
# Experiments:
# [1] = compounds altering Cy5-DNA-NS3h complex signal – biochemical, LOPAC1280, artefact control for HCV NS3 helicase inhibitor project (AID 687037); details: Cy5-DNA-NS3h complex fluorescence interference counterscreen
# [2] = tested on: Aerobactin synthetase IucA (Klebsiella pneumoniae); test: inhibition of K. pneumoniae IucA enzyme – biochemical, Tocris library, absorbance (AID 1345561); details: purified IucA enzyme assay, absorbance (OD) read-out; stronger effect = lower value;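 tested at 8 µM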;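 also: 100% = enzyme without compound and 0% = no enzyme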
# [3] = tested on: Aerobactin synthetase IucA (Klebsiella pneumoniae, hypervirulent); test: biochemical IucA inhibition screen of LOPAC library by absorbance (AID 1346212); details: IucA enzyme assay, absorbance (OD) readout; stronger effect = lower value;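 tested at 8 µM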;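 also: 100% = no compound wells and 0% = no enzyme wells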
# [4] = blockers of cellular phospholipid synthesis – cell-based, LOPAC library, screen 4, primary screen (AID 1347384); details: animal cells, phospholipid biosynthesis inhibition screen; at 10 µM
# [5] = target: ATP-dependent translocase ABCB1 (Homo sapiens) (UniProt P08183); test: P-glycoprotein substrate transport blockade – cell-based (AID 377; in the data active = fluorescence slope change above about 50%); details: MDR1-expressing cells, fluorescent substrate accumulation slope; stronger effect = higher value; concentration not given here
# [6] = viability loss in pontine glioma line – cell-based, SU-DIPG-XIII, MIPE4.0, CellTiter-Glo, qHTS, dose response (AID 1347061; cut-off not given, nearly all actives have AC50 up to about 37 µM;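 also: cells exposed to compound for 48 hours before readout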); details: CellTiter-Glo ATP luminescence
# [7] = viability loss in pontine glioma line – cell-based, JHH-DIPG-1, MIPE4.0, CellTiter-Glo, qHTS, dose response (AID 1347062; cut-off not given, nearly all actives have AC50 up to about 27 µM;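 as to AC50: cells exposed to compound for two days before readout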); details: JHH-DIPG-1 viability, CellTiter-Glo ATP luminescence
# [8] = viability loss in pontine glioma line – cell-based, SU-DIPG-IV, MIPE4.0, CellTiter-Glo, qHTS, dose response (AID 1347063; cut-off not given, nearly all actives have AC50 up to about 30 µM;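 also: compound exposure lasted 48 hours before the viability readout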); details: CellTiter-Glo ATP luminescence
# [9] = growth inhibition of DIPG cells – cell-based, MIPE4.0 library, CellTiter-Glo luminescence, qHTS (AID 1347066; cut-off not given, nearly all actives have AC50 up to about 30 µM;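 also: cells exposed to compound for 48 hours before readout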); details: SU-DIPG-VI viability, CellTiter-Glo ATP luminescence
# [10] = target: Huntingtin (Homo sapiens) (UniProt P42858); test: mutant huntingtin aggregation blockers – QA1, dose response (AID 1584); details: in vitro mutant huntingtin aggregation assay; confirmation test; at 10 µM; stronger effect = lower value
# [11] = chitosan synthesis blockers in C. neoformans – flow cytometry, Cibacron Brilliant Red staining (AID 1347148); details: Cryptococcus neoformans chitosan, stronger effect = lower value; at 10 µM unless noted;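 also: compound exposure lasted three days at 37 degrees C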
# [12] = viability loss in pontine glioma line – cell-based, SU-DIPG-XVII, MIPE5.0, CellTiter-Glo, qHTS, dose response (AID 1347060; cut-off not given, nearly all actives have AC50 up to about 26 µM;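 as to AC50: cells exposed to compound for 48 hours before viability readout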); details: CellTiter-Glo ATP luminescence
# [13] = viability loss in pontine glioma line – cell-based, SU-DIPG-XIII, MIPE5.0, CellTiter-Glo, qHTS, dose response (AID 1347064; cut-off not given, nearly all actives have AC50 up to about 23 µM;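 as to AC50: cells exposed to compound for 48 hours before the viability read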); details: CellTiter-Glo ATP luminescence
# [14] = viability loss in pontine glioma line – cell-based, SU-DIPG-XXV, MIPE5.0, CellTiter-Glo, qHTS, dose response (AID 1347065; cut-off not given, nearly all actives have AC50 up to about 26 µM;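 also: cells exposed to compound for 48 hours before ATP readout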); details: CellTiter-Glo ATP luminescence
# [15] = growth inhibition of DIPG cells – cell-based, MIPE5.0 library, qHTS (AID 1347068; cut-off not given, nearly all actives have IC50 up to about 30 µM;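 as to IC50: cells exposed to compound for 48 hours before viability readout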); details: SU-DIPG-XXV viability
# [16] = JHH-DIPG-1 glioma cell viability, MIPE5.0 library, CellTiter-Glo luminescence, qHTS (AID 1347067; cut-off not given, nearly all actives have AC50 up to about 26 µM;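 also: cells exposed to compound for 48 hours before readout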); details: JHH-DIPG-1 glioma viability, CellTiter-Glo ATP luminescence
# [17] = selective SMN2 exon splicing luciferase activators – cell-based, SMN2/SMN1 luciferase reporters (AID 1598); details: SMN2 vs SMN1 luciferase splicing reporter cells, at 10 µM; SMN1 luciferase ratio: measured here: SMN1 luciferase reporter average; SMN2 luciferase ratio: measured here: SMN2 luciferase reporter average, stronger effect = higher value; SMN2/SMN1 luciferase ratio: stronger effect = higher value
# [18] = rescue of PC12 cells from polyQ htt toxicity – LDH release (AID 1610); details: PC12 mutant huntingtin toxicity, final LDH at 4 uM, stronger effect = lower value
# ATP-dependent translocase ABCB1 (Homo sapiens), sequence (P08183 whole entry, looked up): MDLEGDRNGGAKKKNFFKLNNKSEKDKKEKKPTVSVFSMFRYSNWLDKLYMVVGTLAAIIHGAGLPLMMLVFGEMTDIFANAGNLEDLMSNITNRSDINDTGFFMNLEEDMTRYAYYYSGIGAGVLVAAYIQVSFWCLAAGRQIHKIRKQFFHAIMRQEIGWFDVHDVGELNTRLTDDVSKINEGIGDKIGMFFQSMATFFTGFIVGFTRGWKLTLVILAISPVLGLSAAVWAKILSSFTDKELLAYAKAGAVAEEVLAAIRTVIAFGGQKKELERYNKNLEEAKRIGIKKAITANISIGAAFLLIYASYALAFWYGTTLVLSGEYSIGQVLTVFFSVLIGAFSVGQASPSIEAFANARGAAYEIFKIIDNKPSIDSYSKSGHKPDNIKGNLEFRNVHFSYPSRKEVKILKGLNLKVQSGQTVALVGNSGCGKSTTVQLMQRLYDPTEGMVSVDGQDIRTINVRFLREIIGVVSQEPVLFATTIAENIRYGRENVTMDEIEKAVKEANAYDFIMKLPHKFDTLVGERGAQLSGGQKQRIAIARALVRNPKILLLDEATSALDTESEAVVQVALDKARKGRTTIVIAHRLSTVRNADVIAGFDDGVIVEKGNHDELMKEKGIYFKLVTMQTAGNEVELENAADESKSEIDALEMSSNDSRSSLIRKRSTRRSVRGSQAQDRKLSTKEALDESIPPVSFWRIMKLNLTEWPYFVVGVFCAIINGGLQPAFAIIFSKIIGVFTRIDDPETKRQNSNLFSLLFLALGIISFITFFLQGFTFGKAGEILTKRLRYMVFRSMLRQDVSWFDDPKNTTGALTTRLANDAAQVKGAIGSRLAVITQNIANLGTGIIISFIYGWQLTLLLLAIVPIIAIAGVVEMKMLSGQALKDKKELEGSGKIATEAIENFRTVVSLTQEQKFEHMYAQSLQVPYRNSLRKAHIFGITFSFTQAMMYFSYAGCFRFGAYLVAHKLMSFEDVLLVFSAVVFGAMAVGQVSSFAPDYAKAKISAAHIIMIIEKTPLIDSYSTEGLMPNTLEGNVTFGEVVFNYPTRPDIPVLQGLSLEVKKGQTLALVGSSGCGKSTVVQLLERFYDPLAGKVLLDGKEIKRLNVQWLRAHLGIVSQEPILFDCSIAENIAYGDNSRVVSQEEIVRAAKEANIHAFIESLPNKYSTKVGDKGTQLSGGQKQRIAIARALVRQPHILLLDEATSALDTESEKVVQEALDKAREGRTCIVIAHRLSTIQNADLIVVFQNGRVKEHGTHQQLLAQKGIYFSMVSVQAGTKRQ
# Huntingtin (Homo sapiens), sequence (P42858 whole entry, looked up): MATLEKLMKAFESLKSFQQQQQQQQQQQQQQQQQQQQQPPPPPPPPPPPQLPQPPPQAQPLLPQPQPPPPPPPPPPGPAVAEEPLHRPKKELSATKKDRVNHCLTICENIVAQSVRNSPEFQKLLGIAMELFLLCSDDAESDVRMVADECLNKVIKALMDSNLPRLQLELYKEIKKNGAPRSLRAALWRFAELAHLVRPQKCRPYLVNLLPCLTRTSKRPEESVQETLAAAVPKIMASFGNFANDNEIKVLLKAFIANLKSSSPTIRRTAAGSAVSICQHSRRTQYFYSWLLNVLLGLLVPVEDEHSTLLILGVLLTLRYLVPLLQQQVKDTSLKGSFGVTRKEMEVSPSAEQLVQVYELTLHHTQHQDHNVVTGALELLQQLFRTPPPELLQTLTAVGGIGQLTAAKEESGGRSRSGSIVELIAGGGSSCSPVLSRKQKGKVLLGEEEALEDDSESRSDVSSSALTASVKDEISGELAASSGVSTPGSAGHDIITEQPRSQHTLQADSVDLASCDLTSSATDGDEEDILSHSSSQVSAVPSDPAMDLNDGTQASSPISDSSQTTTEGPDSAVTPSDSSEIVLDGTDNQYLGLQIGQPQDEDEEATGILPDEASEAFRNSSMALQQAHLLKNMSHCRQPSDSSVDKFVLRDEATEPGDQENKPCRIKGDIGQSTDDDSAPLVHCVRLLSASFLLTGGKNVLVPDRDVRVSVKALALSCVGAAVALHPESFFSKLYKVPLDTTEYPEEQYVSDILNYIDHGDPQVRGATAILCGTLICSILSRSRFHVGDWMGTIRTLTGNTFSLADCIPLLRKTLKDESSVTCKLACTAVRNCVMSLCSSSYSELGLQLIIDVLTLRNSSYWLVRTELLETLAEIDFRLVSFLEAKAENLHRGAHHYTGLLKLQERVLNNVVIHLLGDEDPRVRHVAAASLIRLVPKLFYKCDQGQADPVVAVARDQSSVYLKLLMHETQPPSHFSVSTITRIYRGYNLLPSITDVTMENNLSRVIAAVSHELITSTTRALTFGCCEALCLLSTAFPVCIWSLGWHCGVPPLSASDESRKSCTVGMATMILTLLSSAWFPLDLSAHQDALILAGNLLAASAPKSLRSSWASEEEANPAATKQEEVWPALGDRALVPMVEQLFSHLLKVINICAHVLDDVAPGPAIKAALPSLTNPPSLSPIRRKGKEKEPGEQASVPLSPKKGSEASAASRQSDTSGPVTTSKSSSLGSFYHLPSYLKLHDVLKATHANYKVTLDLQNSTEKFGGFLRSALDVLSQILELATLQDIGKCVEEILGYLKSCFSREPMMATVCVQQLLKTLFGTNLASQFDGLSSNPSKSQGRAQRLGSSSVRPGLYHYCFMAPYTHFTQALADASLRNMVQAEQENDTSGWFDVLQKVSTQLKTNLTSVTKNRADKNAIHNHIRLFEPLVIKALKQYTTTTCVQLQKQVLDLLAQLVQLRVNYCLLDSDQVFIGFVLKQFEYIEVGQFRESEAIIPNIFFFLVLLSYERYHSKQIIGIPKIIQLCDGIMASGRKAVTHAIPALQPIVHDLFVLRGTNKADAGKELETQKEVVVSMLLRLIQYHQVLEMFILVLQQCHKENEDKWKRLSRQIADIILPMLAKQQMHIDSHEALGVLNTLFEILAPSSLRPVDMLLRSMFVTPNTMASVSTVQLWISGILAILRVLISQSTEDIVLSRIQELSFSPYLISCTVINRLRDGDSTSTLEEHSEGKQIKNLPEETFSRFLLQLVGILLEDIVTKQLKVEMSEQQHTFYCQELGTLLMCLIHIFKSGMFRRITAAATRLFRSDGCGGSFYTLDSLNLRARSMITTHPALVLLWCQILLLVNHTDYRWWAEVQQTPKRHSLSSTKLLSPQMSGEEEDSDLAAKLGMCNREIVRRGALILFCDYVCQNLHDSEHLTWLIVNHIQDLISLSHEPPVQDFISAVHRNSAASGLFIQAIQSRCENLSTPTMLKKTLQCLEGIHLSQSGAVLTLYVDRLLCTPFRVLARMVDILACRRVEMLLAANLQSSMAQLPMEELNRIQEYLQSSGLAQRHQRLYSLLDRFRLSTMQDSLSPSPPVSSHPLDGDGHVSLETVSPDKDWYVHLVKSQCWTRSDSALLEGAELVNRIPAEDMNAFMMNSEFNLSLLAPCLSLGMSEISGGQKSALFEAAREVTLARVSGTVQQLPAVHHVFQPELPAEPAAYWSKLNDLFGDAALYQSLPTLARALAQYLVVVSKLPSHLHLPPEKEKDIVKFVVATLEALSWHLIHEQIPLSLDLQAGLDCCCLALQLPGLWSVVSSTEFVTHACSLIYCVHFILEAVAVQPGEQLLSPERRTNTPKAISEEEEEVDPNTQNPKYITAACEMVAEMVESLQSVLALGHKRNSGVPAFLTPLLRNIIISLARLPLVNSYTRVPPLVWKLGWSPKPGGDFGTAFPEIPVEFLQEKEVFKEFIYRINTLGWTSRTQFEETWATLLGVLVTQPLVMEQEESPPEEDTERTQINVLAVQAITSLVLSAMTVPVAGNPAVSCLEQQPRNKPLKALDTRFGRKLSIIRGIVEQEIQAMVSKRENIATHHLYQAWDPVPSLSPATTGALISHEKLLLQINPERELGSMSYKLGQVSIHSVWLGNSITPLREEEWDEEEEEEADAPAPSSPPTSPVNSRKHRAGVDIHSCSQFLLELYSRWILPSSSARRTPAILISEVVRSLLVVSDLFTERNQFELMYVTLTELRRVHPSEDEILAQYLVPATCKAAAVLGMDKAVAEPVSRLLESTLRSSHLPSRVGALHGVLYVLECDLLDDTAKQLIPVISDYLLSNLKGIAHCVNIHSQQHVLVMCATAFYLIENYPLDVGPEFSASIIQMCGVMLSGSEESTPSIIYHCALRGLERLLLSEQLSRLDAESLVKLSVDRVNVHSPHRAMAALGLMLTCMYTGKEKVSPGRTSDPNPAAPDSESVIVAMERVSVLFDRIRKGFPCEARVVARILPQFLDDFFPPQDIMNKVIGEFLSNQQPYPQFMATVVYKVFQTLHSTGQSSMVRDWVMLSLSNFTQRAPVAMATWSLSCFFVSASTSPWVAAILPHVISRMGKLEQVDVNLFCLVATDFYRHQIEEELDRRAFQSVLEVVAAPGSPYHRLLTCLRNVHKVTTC
smiles,measurement,setting,value
Cc1nccc2c1[nH]c1ccccc12,fluorescence ratio (interference),[1],1 (inactive)
same,remaining activity,[2],108% (inactive)
same,remaining activity,[3],99.4% (inactive)
same,outcome,[4],inactive
CC[C@@H]1C(=O)OC[C@@H]1Cc1cncn1C,fluorescence slope change,[5],105% (active)
same,fluorescence ratio (interference),[1],1 (inactive)
same,remaining activity,[3],112% (inactive) and 106% (inactive)
CN1CCc2cc3c(cc2C1O)OCO3 (stereo unspecified),fluorescence slope change,[5],10.4% (inactive)
COc1cc(OC)c(OC)cc1C=O,outcome,[6],inactive
same,outcome,[7],inactive
same,outcome,[8],inactive
same,outcome,[9],inactive
O=C1C=CC(=O)c2c(O)cccc21,aggregation ratio,[10],0.312
same,fold fluorescence,[11],2.01 [at 287.1 µM] (active)
COc1cc([C@@H]2c3cc4c(cc3[C@@H](O)C3COC(=O)C32)OCO4)cc(OC)c1O (stereo partly specified),AC50,[12],0.263 µM (active)
same,AC50,[13],0.525 µM (active)
same,AC50,[14],0.417 µM (active)
same,IC50,[15],0.332 µM (active)
CC1=NCCc2c1[nH]c1cc(O)ccc21,fluorescence slope change,[5],159% (active)
COC1=C[C@@H]2[C@@H]3Cc4ccc(OC)c(O)c4[C@]2(CCN3C)CC1=O,AC50,[6],3.32 µM (active)
same,AC50,[8],0.935 µM (active)
same,outcome,[13],inactive
same,outcome,[14],inactive
same,outcome,[9],inactive
same,outcome,[16],inactive
same,outcome,[15],inactive
OC1CCCCC1N1CCC(c2ccccc2)CC1 (stereo unspecified),fluorescence ratio (interference),[1],1 (inactive)
same,outcome,[4],inactive
O=C(O)CC[N+](=O)[O-],fluorescence ratio (interference),[1],1 (inactive)
same,remaining activity,[3],116% (inactive)
same,outcome,[4],inactive
COc1ccc2c(c1)[nH]c1c(C)nccc12,fluorescence slope change,[5],59.3% (active)
CN1C2CCC1CC(OC(c1ccccc1)c1ccccc1N)C2 (stereo unspecified),fluorescence ratio (interference),[1],1 (inactive)
same,remaining activity,[3],119% (inactive)
same,outcome,[4],inactive
COc1ccc2c(c1O)-c1c(OC)c(OC)cc3c1[C@H](C2)N(C)CC3,fluorescence slope change,[5],13.7% (inactive)
CC[N+]1(C)CCCC(OC(=O)C(O)(c2ccccc2)c2ccccc2)C1 (stereo unspecified),fluorescence slope change,[5],17.6% (inactive)
CC1=C(O)C(=O)C=C2C1=CC=C1[C@@]2(C)CC[C@@]2(C)[C@@H]3C[C@](C)(C(=O)O)CC[C@]3(C)CC[C@]12C,AC50,[12],2.09 µM (active)
same,AC50,[6],3.32 µM (active)
same,AC50,[7],2.64 µM (active)
same,AC50,[8],1.32 µM (active)
same,AC50,[13],2.35 µM (active)
same,AC50,[14],1.66 µM (active)
same,AC50,[9],1.18 µM (active)
same,AC50,[16],0.934 µM (active)
same,IC50,[15],11.8 µM (active)
NCCc1c[nH]c2ccccc12,fluorescence ratio (interference),[1],1 (inactive)
same,remaining activity,[3],89.5% (inactive)
same,outcome,[4],inactive
NC(N)=NOCC[C@H](N)C(=O)O,fluorescence ratio (interference),[1],1 (inactive)
same,remaining activity,[3],106% (inactive) and 121% (inactive)
same,outcome,[4],inactive
COc1ccc2c3c([nH]c2c1)C(C)=NCC3,fluorescence slope change,[5],7.9% (inactive)
O=C1C=C2C(=CCOC2O)O1 (stereo unspecified),SMN1 luciferase ratio,[17],0.26
same,SMN2/SMN1 luciferase ratio,[17],2.76 (active)
same,SMN2 luciferase ratio,[17],0.46
same,normalised LDH release,[18],0.848
O=[N+]([O-])c1cc(O)c(O)c([N+](=O)[O-])c1,fluorescence ratio (interference),[1],1 (inactive)
same,remaining activity,[2],95.2% (inactive)
same,remaining activity,[3],97% (inactive)
same,outcome,[4],inactive
O=c1cccc2n1CC1CNC[C@H]2C1,remaining activity,[2],96.4% (inactive)
same,outcome,[12],inactive
same,AC50,[7],2.64 µM (active)
same,outcome,[16],inactive
same,outcome,[15],inactive
O=C1CCCN1CC#CCN1CCCC1,fluorescence ratio (interference),[1],0.9 (inactive)
same,remaining activity,[2],92.7% (inactive)
same,remaining activity,[3],119% (inactive)
same,outcome,[4],inactive
c1ccc2c(c1)[nH]c1cnccc12,fluorescence slope change,[5],73% (active)
COc1cccc2c1cc([N+](=O)[O-])c1c(C(=O)O)cc3c(c12)OCO3,fold fluorescence,[11],4.86 [at 146.5 µM] (inactive)
COc1ccc2c(c1OC)C(=O)O[C@@H]2[C@H]1c2cc3c(cc2CCN1C)OCO3,fluorescence slope change,[5],159% (active)
NC(=NCCC[C@H](N)C(=O)O)N[N+](=O)[O-],fluorescence ratio (interference),[1],1 (inactive)
same,remaining activity,[3],115% (inactive)
same,outcome,[4],inactive
